# According to PubChem BioAssay (NCATS):
# *1 amine or outer side, *2 acyl side, *3 side chain or, on linkers, in order; H or OH if unused. Where a SMILES comes first, the peptide text is derived from it. Non-standard residues stand in square brackets, D forms with d. Residues, ends and D or L forms follow the SMILES beside them. Bridges are numbered along the chain shown (N, C = ends). Roman numbers before positions name the chains, in order. [ ]: non-standard residue; d: D form. ξ: configuration not given here. Actinocin(9to1) = Cc1c2oc3c(C)ccc(C(=O)[*:1])c3nc-2c(C(=O)[*:2])c(N)c1=O; Orn = NCCC[C@H](N)C(=O)O; ξNMeV = CNC(C(=O)O)C(C)C; ξV = CC(C)C(N)C(=O)O; Sar = CNCC(=O)O
# Assay: qHTS profiling for inhibitors of Plasmodium falciparum (DD2) proliferation (AID 743323)
# Conditions: lower = more inhibition; at 28.7 µM (top of the series) unless noted
# From the text: Plasmodium falciparum is a virulent malarial parasite that kills 1-2 million people worldwide each year. Transmitted by mosquitoes, the sporozoite form of the parasite enters the blood stream to infect hepatocytes, where they become merozoites that infect red blood cells (erythrocytes). Within erythrocytes, merozoites begin a […] cycle of growth and division, after which the parasite is released to infect new red blood cells. Gametocytes, which form within erythrocytes as well, circulate in the bloodstream and are ingested by the mosquito, thereby completing the life cycle. To profile malarial isolates for differential chemical responses and to identify inhibitors of malarial growth, an assay that measures P. falciparum growth and replication within erythrocytes was employed. This assay uses a DNA binding fluorescent dye (SYBR Green) to detect parasite DNA following cell lysis. Because mature erythrocytes lack DNA, only Plasmodium-derived DNA is detected.
# The SYBR Green viability assay was adapted from a method described previously (Plouffe et al., 2008). For screening 3 ul culture medium was dispensed into 1536 well black clear bottom plates (Aurora Biotechnologies) using a Multidrop Combi (Thermo Fisher Scientific Inc.), 23 nL compounds in DMSO were added by a pin tool (Kalypsys), and 5 ul of erythrocytes infected with P. falciparum (0.3% parasitemia, 2.5% hematocrit final concentration) were added. The plates were incubated at 37 C in a humidified incubator in 5% CO2 for 72 h, and 2 ul lysis buffer (20 mM Tris HCl, 10 mM EDTA, 0.16% saponin, […]% triton X, 10X SYBR Green I supplied as 10,000X […] by Invitrogen) was added to each well. The plates were mixed for 25 sec with gentle shaking and incubated overnight at room temperature in the dark. The following morning, fluorescence intensity at 485(14) nm excitation and 535(25) nm emission wavelengths was measured on an EnVision (Perkin Elmer) plate reader. Plate reads were normalized relative to the control inhibitor (0.29 uM artemisinin) and vehicle (DMSO) wells present on each plate and then corrected by an algorithm using vehicle-only control plates at the beginning and end of the compound plate stack.
row,SMILES,"activity, percent of control"
1,CCN(CC)Cc1cc(Nc2ccnc3cc(Cl)ccc23)ccc1O,2.43% [at 9.63 µM]
2,Cc1nnc(C(C)C)n1C1CC2CCC(C1)N2CC[C@H](NC(=O)C1CCC(F)(F)CC1)c1ccccc1 (stereo not given in full),102%
3,CC(C)C[C@@H]1NC(=O)[C@H](CCCN)NC(=O)[C@H](C(C)C)NC(=O)[C@@H]2CCCN2C(=O)[C@@H](Cc2ccccc2)NC(=O)[C@H](CC(C)C)NC(=O)[C@H](CCCN)NC(=O)[C@H](C(C)C)NC(=O)[C@@H]2CCCN2C(=O)[C@@H](Cc2ccccc2)NC1=O (cyclo(V[Orn]L[dF]PV[Orn]L[dF]P)),-0.499%
4,CN1CCC(CN2c3ccccc3Sc3ccccc32)C1 (stereo not given),26.9%
5,CNC1CCN(C(Cc2cccc(-c3ccncc3)c2)C(=O)c2sc3c(F)ccc(F)c3c2Cl)CC1 (stereo not given),0.386%
6,CC[C@@H](C(=O)O)C1CC[C@H](C)C([C@@H](C)[C@H](O)[C@H](C)C(=O)[C@H](CC)C2O[C@]3(C=C[C@@H](O)[C@]4(CC[C@@](C)(C5CC[C@](O)(CC)[C@H](C)O5)O4)O3)[C@H](C)C[C@@H]2C)O1 (stereo not given in full),-0.726%
7,CN(NC(=O)CC(=O)NN(C)C(=S)c1ccccc1)C(=S)c1ccccc1,4.04% [at 57.5 µM]
8,NC(=O)Nc1cc(-c2ccc(CN3CCOCC3)c(F)c2)sc1C(=O)N[C@H]1CCCNC1,1.39%
9,CCCC(=O)O[C@]1(C(=O)CCl)[C@H](C)C[C@@H]2[C@H]3CCC4=CC(=O)C=C[C@]4(C)[C@@]3(F)C(=O)C[C@@]21C,1.4%
10,CCC1(Cc2ccc(N)cc2)CCC(=O)NC1=O (stereo not given),97.2% [at 57.5 µM]
11,C[C@@H]1CCC2[C@@H](C)[C@@H](O)O[C@@H]3O[C@@]4(C)CC[C@@H]1[C@@]23OO4 (stereo not given in full),-0.207%
12,CCOc1cc2ncc(C#N)c(Nc3ccc(OCc4ccccn4)c(Cl)c3)c2cc1NC(=O)/C=C/CN(C)C,5.17%
13,O=C(O)CC/C=C\CC[C@H]1[C@@H](N2CCCCC2)[C@@H](O)C[C@@H]1OCc1ccc(-c2ccccc2)cc1,86.9%
14,COC(=O)C1=C(C)NC(C)=C(C(=O)OCCCN2CCC(c3ccccc3)(c3ccccc3)CC2)[C@H]1c1cccc([N+](=O)[O-])c1,-0.102%
15,"Cc1c2oc3c(C)ccc(C(=O)N[C@@H]4C(=O)NC(C(C)C)C(=O)N5CCC[C@H]5C(=O)N(C)CC(=O)N(C)C(C(C)C)C(=O)O[C@@H]4C)c3nc-2c(C(=O)N[C@@H]2C(=O)NC(C(C)C)C(=O)N3CCC[C@H]3C(=O)N(C)CC(=O)N(C)C(C(C)C)C(=O)O[C@@H]2C)c(N)c1=O (stereo not given in full) (I: T[ξV]P[Sar][ξNMeV] / II: T[ξV]P[Sar][ξNMeV]; ester I:1-I:C, II:1-II:C; linker I:N-II:N via Actinocin(9to1))",-1.83%
16,O=c1cc(C2=CC=CC3Sc4ccccc4SC23)oc(N2CCOCC2)c1 (stereo not given),88.7%
17,CCCCCCCCCCCCCCCCCCOP(=O)([O-])OC1CC[N+](C)(C)CC1,114% [at 18.4 µM]
18,CC(NC(=O)Cc1cc(F)cc(F)c1)C(=O)NC(C(=O)OC(C)(C)C)c1ccccc1 (stereo not given),97.7%
19,C[C@@H]1CCN(C(=O)CC#N)C[C@@H]1N(C)c1ncnc2[nH]ccc12,99.8%
20,CCC1(O)CC2CN(CCc3c([nH]c4ccccc34)[C@@](C(=O)OC)(c3cc4c(cc3OC)N(C=O)[C@H]3[C@](O)(C(=O)OC)[C@H](OC(C)=O)[C@]5(CC)C=CCN6CC[C@]43[C@@H]65)C2)C1 (stereo not given in full),13.7%
